# PubChem BioAssay (Tox21)
# “And” between values parts separate entries of the source, which are not always exact repeats. Equal entries are not always repeated. Results filed as inconclusive are left out. A call without a number means that no potency is given here. Where a structure was tested more than once in an assay, its records may differ in their call. The source made the active and inactive calls. The call rests on the fitted dose curve; in most records, active means well fitted curve in the direction sought with a large enough effect in the repeat runs; inconclusive means weak or mixed curves; inactive means no such curve, though single readings can be large; an effect the other way counts as inactive or inconclusive.
# Assays:
# [1] = molecular target: Cytochrome P450 2C19 (Homo sapiens) (UniProt P33261); assay: Cytochrome P450 Family 2 Subfamily C Member 19 (CYP2C19) small molecule antagonists: luciferase reporter qHTS assay (AID 1671197); further: nearly all actives have a fitted effect of over 65% in size; further: potency means the concentration at half of the fitted maximal effect
# Sequence of Cytochrome P450 2C19 (Homo sapiens) (P33261 whole entry, looked up): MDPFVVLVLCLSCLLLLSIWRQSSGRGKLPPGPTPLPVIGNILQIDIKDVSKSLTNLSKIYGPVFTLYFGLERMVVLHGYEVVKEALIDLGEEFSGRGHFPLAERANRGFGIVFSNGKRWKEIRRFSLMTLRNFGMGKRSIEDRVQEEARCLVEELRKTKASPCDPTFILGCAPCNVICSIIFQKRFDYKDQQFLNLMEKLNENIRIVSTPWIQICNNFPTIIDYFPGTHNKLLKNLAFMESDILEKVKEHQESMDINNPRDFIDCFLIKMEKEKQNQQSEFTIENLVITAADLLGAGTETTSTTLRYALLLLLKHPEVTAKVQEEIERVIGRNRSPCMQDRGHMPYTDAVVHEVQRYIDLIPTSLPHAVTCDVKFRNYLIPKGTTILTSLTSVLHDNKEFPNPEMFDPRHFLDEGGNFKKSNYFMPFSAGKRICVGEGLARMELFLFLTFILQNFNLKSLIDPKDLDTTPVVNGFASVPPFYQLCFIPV
# Outline: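 Luminescent readout of CYP2C19 activity: luciferin product detected 20 min after adding detection reagent. Before that, compound and enzyme-substrate mix preincubated 10 min at room temperature; NADPH-regenerating system started a 1 h, 37C reaction. Ketoconazole as positive control.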
# [2] = molecular target: Cytochrome P450 2C9 (Homo sapiens) (UniProt P11712); assay: Cytochrome P450 Family 2 Subfamily C Member 9 (CYP2C9) small molecule antagonists: luciferase reporter qHTS assay (AID 1671198); further: nearly all actives have a fitted effect of over 50% in size; further: potency means the concentration at half of the fitted maximal effect
# Sequence of Cytochrome P450 2C9 (Homo sapiens) (P11712 whole entry, looked up): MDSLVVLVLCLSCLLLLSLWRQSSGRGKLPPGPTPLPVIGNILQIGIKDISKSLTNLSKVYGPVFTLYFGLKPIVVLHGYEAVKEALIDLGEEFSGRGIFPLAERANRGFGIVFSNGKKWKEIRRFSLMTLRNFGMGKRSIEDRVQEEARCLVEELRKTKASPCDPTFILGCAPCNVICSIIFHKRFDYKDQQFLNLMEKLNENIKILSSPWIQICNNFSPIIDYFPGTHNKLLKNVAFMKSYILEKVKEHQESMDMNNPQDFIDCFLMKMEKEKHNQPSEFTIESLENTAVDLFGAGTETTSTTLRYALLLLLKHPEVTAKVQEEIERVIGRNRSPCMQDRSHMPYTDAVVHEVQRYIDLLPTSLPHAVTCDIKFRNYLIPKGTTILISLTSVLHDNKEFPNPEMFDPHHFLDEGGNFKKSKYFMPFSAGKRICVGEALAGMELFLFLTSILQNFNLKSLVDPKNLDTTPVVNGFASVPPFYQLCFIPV
# Outline: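 CYP2C9 activity was measured with a P450-Glo proluciferin substrate. Enzyme–substrate mix was held with compound for 10 min at room temperature, then NADPH regeneration solution was added for 1 h at 37C. Luciferin product was read as luminescence.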
# [3] = molecular target: Cytochrome P450 1A2 (Homo sapiens) (UniProt P05177); assay: Cytochrome P450 Family 1 Subfamily A Member 2 (CYP1A2) small molecule antagonists: luciferase reporter qHTS assay (AID 1671199); further: series mostly up to about 120 µM; nearly all actives have a fitted effect of over 50% in size
# Sequence of Cytochrome P450 1A2 (Homo sapiens) (P05177 whole entry, looked up): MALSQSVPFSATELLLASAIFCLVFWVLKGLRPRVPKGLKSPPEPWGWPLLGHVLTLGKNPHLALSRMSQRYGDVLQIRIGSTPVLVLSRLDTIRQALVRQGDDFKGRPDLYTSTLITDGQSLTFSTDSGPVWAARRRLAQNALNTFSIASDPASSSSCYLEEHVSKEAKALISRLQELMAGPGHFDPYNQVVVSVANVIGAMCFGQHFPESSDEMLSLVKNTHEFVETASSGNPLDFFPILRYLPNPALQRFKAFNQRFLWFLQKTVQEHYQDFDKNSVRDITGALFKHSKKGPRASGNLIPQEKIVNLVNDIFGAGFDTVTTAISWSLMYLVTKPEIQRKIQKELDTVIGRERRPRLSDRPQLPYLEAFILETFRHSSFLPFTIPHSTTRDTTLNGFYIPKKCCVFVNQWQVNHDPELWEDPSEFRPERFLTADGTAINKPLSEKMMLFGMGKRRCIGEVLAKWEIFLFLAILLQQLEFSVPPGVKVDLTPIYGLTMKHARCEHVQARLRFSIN
# Outline: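 Luminescence from luciferin formed by CYP1A2 from a proluciferin substrate, read 20 min after detection reagent. Compound was pre-incubated 10 min with enzyme-substrate, and reaction started with NADPH regeneration solution for 1 h at room temperature; furafylline control.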
# [4] = molecular target: Voltage-gated inwardly rectifying potassium channel KCNH2 (Homo sapiens) (UniProt Q12809); assay: Human Ether-a-go-go-Related Gene (hERG) channel small molecule antagonists: fluorescence cell-based qHTS assay (AID 1671200);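 further: hERG-expressing U2OS cells given a thallium stimulus after FluxOR II dye loading; series mostly up to about 77 µM; nearly all actives have a fitted effect of over 50% in size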
# Sequence of Voltage-gated inwardly rectifying potassium channel KCNH2 (Homo sapiens) (Q12809 whole entry, looked up): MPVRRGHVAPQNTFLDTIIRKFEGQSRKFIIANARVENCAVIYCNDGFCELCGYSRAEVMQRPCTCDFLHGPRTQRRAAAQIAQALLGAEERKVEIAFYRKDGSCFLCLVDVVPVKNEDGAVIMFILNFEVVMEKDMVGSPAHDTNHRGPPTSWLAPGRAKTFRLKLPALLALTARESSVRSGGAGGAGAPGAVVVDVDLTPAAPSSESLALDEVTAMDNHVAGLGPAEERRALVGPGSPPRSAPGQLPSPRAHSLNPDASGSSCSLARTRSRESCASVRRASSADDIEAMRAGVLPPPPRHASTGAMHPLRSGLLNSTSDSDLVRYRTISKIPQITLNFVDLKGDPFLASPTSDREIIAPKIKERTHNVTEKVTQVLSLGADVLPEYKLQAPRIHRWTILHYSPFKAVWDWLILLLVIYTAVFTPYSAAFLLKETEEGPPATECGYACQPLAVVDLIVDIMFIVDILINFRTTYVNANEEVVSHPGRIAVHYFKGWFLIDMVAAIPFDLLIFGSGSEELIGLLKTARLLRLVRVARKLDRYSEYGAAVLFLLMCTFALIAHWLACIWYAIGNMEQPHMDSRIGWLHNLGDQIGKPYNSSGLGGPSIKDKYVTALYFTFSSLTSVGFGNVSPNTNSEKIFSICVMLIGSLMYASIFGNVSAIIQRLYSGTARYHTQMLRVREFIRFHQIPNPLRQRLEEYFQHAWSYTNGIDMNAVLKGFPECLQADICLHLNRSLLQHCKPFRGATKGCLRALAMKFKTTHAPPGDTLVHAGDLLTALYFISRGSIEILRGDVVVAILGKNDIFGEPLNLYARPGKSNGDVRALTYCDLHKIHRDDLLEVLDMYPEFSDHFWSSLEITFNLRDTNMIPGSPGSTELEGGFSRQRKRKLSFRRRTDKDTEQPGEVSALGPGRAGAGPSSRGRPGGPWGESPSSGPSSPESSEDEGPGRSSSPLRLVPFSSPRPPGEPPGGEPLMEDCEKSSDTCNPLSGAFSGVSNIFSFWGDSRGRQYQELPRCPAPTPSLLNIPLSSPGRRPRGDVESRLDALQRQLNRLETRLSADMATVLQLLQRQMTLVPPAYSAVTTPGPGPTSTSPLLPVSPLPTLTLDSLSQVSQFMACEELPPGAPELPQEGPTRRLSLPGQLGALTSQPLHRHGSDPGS
# Outline: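 Measured: Tl+ flux via fluorescence (480/540 nm) in hERG-expressing U2OS cells after 1 h dye loading at room temperature.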
# [5] = molecular target: Cytochrome P450 3A4 (Homo sapiens) (UniProt P08684); assay: Cytochrome P450 Family 3 Subfamily A Member 4 (CYP3A4) small molecule antagonists: luciferase reporter qHTS assay (AID 1671201); further: nearly all actives have a fitted effect of over 50% in size; further: potency means the concentration at half of the fitted maximal effect
# Sequence of Cytochrome P450 3A4 (Homo sapiens) (P08684 whole entry, looked up): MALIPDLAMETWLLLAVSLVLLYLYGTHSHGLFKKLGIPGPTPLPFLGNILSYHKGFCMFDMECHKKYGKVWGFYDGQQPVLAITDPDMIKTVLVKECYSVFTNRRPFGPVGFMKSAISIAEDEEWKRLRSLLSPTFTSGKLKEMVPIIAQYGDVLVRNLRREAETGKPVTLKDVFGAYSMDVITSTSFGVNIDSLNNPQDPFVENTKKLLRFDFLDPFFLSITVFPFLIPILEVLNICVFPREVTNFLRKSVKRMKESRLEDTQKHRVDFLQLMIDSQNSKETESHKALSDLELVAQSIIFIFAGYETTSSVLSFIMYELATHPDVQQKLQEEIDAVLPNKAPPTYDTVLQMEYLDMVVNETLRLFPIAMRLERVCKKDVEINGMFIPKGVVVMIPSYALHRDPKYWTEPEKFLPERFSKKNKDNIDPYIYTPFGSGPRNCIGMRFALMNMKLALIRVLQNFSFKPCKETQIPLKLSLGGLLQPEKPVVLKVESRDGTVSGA
# Outline: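 Setup: enzyme-substrate mix, compound pin transfer, 10 min RT. Reaction: NADPH regeneration solution, 1 h RT. Readout: detection reagent stops turnover, luminescence measured after 20 min, expressed in relative luminescence units.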
Compound,Potency [1],Potency [2],Potency [3],Potency [4],Potency [5]
Cc1ccc2c(n1)Oc1ccc(C(C)C(=O)OCC(=O)N(C)C)cc1C2 (stereo not drawn),17.4 µM (active),21.9 µM (active),inactive,inactive,inactive
C=CC(C)(CCC=C(C)C)OC(C)=O (stereo not drawn),inactive and 17.8 µM (active),inactive and 35.6 µM (active),inactive,inactive,inactive and 28.3 µM (active)
OC[C@H]1O[C@@H]2O[C@H]3[C@H](O)[C@@H](O)[C@@H](O[C@H]4[C@H](O)[C@@H](O)[C@@H](O[C@H]5[C@H](O)[C@@H](O)[C@@H](O[C@H]6[C@H](O)[C@@H](O)[C@@H](O[C@H]7[C@H](O)[C@@H](O)[C@@H](O[C@H]8[C@H](O)[C@@H](O)[C@@H](O[C@H]1[C@H](O)[C@H]2O)O[C@@H]8CO)O[C@@H]7CO)O[C@@H]6CO)O[C@@H]5CO)O[C@@H]4CO)O[C@@H]3CO,31.8 µM (active) and inactive,inactive,inactive,inactive,inactive
CCC(C)c1ccccc1O (stereo not drawn),inactive,,,inactive,inactive
Oc1ccc(O)cc1,inactive,,inactive,inactive,inactive
COc1cccc2c1C(=O)c1c(O)c3c(c(O)c1C2=O)C[C@@](O)(C(=O)CO)C[C@@H]3O[C@H]1C[C@H](N)[C@H](O)[C@H](C)O1,inactive,,,inactive,
CC(C)=CCCC(C)CCO (stereo not drawn),inactive and 50.2 µM (active),inactive,,inactive,inactive and 39.9 µM (active)
